# From ChEMBL document CHEMBL4513216, “Probing the Open Global Health Chemical Diversity Library for Multistage-Active Starting Points for Next-Generation Antimalarials” (ACS Infect Dis, 2020)
# Screen size: about 69,000 compounds; about 8,600 (12%) showed an effect of 50% or more. Many of the other results were omitted from the sample, so strong results are more common in it than they were.
# Tested on: Plasmodium berghei
# Test: Screen against P. berghei liver stage (PbLuc), transformed with Luciferase, at 10uM
# Assay type: functional, HepG2
# Details: tested at 10 uM
row,SMILES,INHIBITION [%]
1,CCCn1cnc(NC(=O)NCC2CCS(=O)(=O)C2)n1 (stereo not drawn),42.6
2,NCc1ccc(Oc2ccc(F)c(F)c2)cc1C(F)(F)F,26.1
3,CS(=O)(=O)N1Cc2ccccc2CC2(CCN(Cc3ccncc3)C2)C1 (stereo not drawn),38.3
4,O=C(Cc1ccccc1F)N1C[C@@H]2COC[C@]2(COc2cccnc2)C1,39.2
5,CN(Cc1csc(-c2cccs2)n1)Cc1cccnc1N,55.9
6,COc1cccc(CC2(C(=O)O)CCN(c3ccc(Cl)cn3)CC2)c1,30.8
7,CCC(C)NC(=O)c1nn(C)c(NC(=O)c2ccccc2OC)c1F (stereo not drawn),19.3
8,O=C(C1CCOC1)N1CCC(OCc2ccccc2)CC1 (stereo not drawn),33.9
9,Cn1cc(CNC2CCCOc3c2ccc2ccccc32)cn1 (stereo not drawn),-28.7
10,Cc1cnc(N)nc1N1CCN(CCCO)CC1,42.1
11,COCC(=O)Nc1ccccc1Sc1c(C)n[nH]c1C,60
12,CC(C)CCN1CCC2(CC1)CN(C(=O)c1cnccn1)CCO2,-12.6
13,CSc1nsc(NC(=O)c2cc(C3CC3)nn2C)n1,-64.85
14,O=C(O)C1(n2ccc(-c3ccco3)n2)CCN(Cc2cccnc2)CC1,1.48
15,Cn1cc(C(=O)OC2CN(c3nc4c(C(F)(F)F)cccc4s3)C2)nn1,-45.6
16,CC(=O)c1cn(CC(=O)N[C@H](C(=O)O)C(C)C)c2ccccc12,35.1
17,CS(=O)(=O)c1cc(C(=O)NS(=O)(=O)Cc2ccc(F)cc2)ccc1Cl,37.7
18,c1cncc(COCc2cncc3c2CCN(Cc2ccoc2)C3)c1,54.8
19,Cc1noc(C(C)N2CCN(CCOCC(F)(F)F)CC2)n1 (stereo not drawn),12.85
20,Cc1ccc(CNC2CCCc3c2cnn3C)s1 (stereo not drawn),-10.8
21,Cc1nc(CN2CCCC2c2ccsc2)nc2ccccc12 (stereo not drawn),53.8
22,COCC(=O)N1CCCC1c1csc(Nc2cnccn2)n1 (stereo not drawn),44.1

row,SMILES,INHIBITION [%]
1,O=C(O)c1cc(S(=O)(=O)Nc2cccc(F)c2F)cc2c1OCCO2,22.3
2,COc1cc(CNCC2CNc3ccnn3C2)ccn1 (stereo not drawn),23.7
3,COc1cccc(-c2cc(C(=O)N3N=C(C)CC3(O)C(F)(F)F)[nH]n2)c1 (stereo not drawn),38.3
4,CSCC[C@H](NC(=O)CCn1cc(C(C)=O)c2ccccc21)C(=O)O,-35.7
5,CCc1nc(CN(C)C(=O)C2CC(=O)N(c3cccc(O)c3)C2)no1 (stereo not drawn),10.3
6,COc1cccc(-c2noc(C3CCN(CC4CCCCC4)C3)n2)c1 (stereo not drawn),67.9
7,c1ccc2nc(N3CCCC3)c(NCc3nnc4n3CCC4)nc2c1,16.1
8,O=S1(=O)CCN(CCCc2ccc(Cl)cc2)CC1,15
9,CCCc1cc(C(=O)N[C@@H]2CCC[C@@H](N3CCCC3)[C@@H]2O)no1,13.7
10,Cc1nnc(CN2CCN(CCOc3ccccc3C#N)CC2)n1C,21.2
11,Cc1nc(C)c(CN2CCOC[C@H](Oc3ccc(S(C)(=O)=O)cc3)C2)s1,26.4
12,O=C(CN1CCCCC1Cn1cncn1)NCCOc1ccccc1 (stereo not drawn),0.411
13,CCCc1nc(C)cc(NCCc2nnc(N)s2)n1,-16.9
14,CCc1ccc(S(=O)(=O)Nc2cc(C(=O)O)ccc2F)s1,13.85
15,O=C1CCN(Cc2cnc3c(-c4ccccc4)cnn3c2)CCN1,29.2
16,CCOCC1CN(C(=O)Cc2ccccn2)Cc2c1cnn2CC (stereo not drawn),42.7
17,c1ccc2sc(CN3CCCC3c3noc(C4CC4)n3)nc2c1 (stereo not drawn),78
18,Fc1ccc(-c2noc(CN3CCC(c4cc[nH]n4)CC3)n2)cc1,34.6
19,CC1CCN(C(=O)[C@@H]2C[C@@H]3CCN(CC4CCOCC4)C[C@@H]3O2)CC1,-24.9
20,CC(C1CCN(Cc2ccc(N(C)C)nc2)CC1)N1CCOCC1 (stereo not drawn),36.2
21,CN(C)C(=O)c1n[nH]c2c1CN(CC1CCC1)C2,30.5
22,O=C(c1ccco1)N1CCOCC2(C1)CN(c1cccnc1)C(=O)CO2 (stereo not drawn),3.58

row,SMILES,INHIBITION [%]
1,O=C1[C@H]2CN(Cc3ccc(F)cc3)C[C@H]2CN1CCN1CCCC1,3.81
2,CCc1ncc(C(=O)N(C)CCc2nc3cc(OC)ccc3[nH]2)cn1,59.1
3,CC1(NC(=O)Cc2csc(NC(=O)c3ccccc3)n2)CCS(=O)(=O)C1 (stereo not drawn),-14.2
4,COCC1CC2(CCN(Cc3ccoc3)CC2)CN1C(C)C (stereo not drawn),-1.26
5,CNC(=O)C1CCN(c2ncnc3c2CCN(C(=O)C2CC2)C3)C1 (stereo not drawn),57.8
6,COCC1CN(Cc2ccoc2)Cc2nnn(C)c21 (stereo not drawn),-6.21
7,CCCc1nc(C)c(CNc2nc(C)nc3oc(C)nc23)s1,48.9
8,Cc1cc2n(n1)CC(CNCc1cc(C)on1)CN2 (stereo not drawn),26.8
9,CNC(=O)c1sccc1S(=O)(=O)Nc1ccc(C)cc1,61.1
10,COCCN1CCC(CNC(=O)C2(c3cccc(C)c3)CC2)C1 (stereo not drawn),11.4
11,CC(=O)CCCC(=O)N(Cc1ccsc1)CC(C)C,35
12,C(=C\c1ccccc1)/CNCC1CCc2nncn2C1 (stereo not drawn),17.1
13,CN(C)C(=O)CN1CCC2(CCN(C(=O)N3CCCC3)CC2)C1=O,54.3
14,O=C(C1CC1)N1CCCC(c2nc(O)cc(-c3ccncc3)n2)C1 (stereo not drawn),47.2
15,CO[C@@H]1CN(c2ccccc2)S(=O)(=O)[C@@]12CCN(Cc1cncs1)C2,41.9
16,O=C(NCCc1ccn(-c2ccccc2)n1)N1CCCC(O)C1 (stereo not drawn),-16
17,CC1CCN(S(=O)(=O)c2ccc(C(=O)N3CCSCC3)cc2)CC1,-2.39
18,CCOc1ncccc1NC(=O)N1CCC(CN2CCOCC2)CC1,31.65
19,Cc1noc([C@@H]2C[C@H]3OCC[C@H]3N(C(C)C)C2)n1,-18.2
20,CCN1CCOCC12CCN(c1ccc(C#N)cc1)CC2,2.4
21,C[C@H](CCO)NS(=O)(=O)c1ccc(Br)cn1,21.7
22,Cc1occc1C(=O)N1C[C@@H](OCc2cccnc2)[C@H]2OCCC[C@@H]21,-63.1

row,SMILES,INHIBITION [%]
1,Cc1ccc(F)c(S(=O)(=O)Nc2cn(C)cc(Br)c2=O)c1,8.53
2,O=C1CCC2(CCCN(Cc3ccccc3F)C2)N1CC1CC1 (stereo not drawn),-19.6
3,c1cncc(CNc2cccc(OCCN3CCCCC3)c2)c1,68
4,COc1ccc(CN(Cc2ccsc2)CC2CCCO2)cn1 (stereo not drawn),61.6
5,CC(C)C(C)n1nccc1NC(=O)Cn1cnc2ccccc21 (stereo not drawn),-8.99
6,COc1coc(CN2CCCC(CCc3ccc(F)c(F)c3)C2)cc1=O (stereo not drawn),63.6
7,CC(C)Nc1ncnc2c1CCN(C(=O)NCc1cccnc1)CC2,-1.15
8,Cc1noc([C@H]2CC[C@@H]3[C@@H](CCN3c3ncccn3)O2)n1,51.4
9,CCOC(=O)C1(Cc2cccc(OC)c2)CCN(Cc2ccon2)CC1,55.7
10,O=C(NC1CCCC1)[C@@H]1CN(Cc2nccs2)C[C@H]2OCC[C@H]21,32.4
11,COc1cccc2c3c(c(=O)[nH]c12)CC(C)(C)O3,-6.18
12,CC(C)C(=O)N1CC[C@H]2N(C)CC[C@@]2(C(=O)Nc2cccnc2)CC1,-22.2
13,c1ccc(O[C@H]2CO[C@@]3(CCN(Cc4ccc5c(c4)OCO5)C3)C2)nc1,71.9
14,Cc1cnn(C2CN(CC(=O)NCCCc3ccccc3)C2)c1,56.6
15,Cc1cc(C[S+]([O-])Cc2ccccc2F)no1 (stereo not drawn),40.7
16,CCCN1CC2(CCN(c3ccc(C(C)=O)cn3)CC2)CC1C(=O)O (stereo not drawn),-12.5
17,CC(O)CNc1nc(-c2cccnc2)nc2c1CCC2 (stereo not drawn),-43
18,CNc1cncc(C2CCN(S(C)(=O)=O)CC2)n1,12.8
19,COc1cccc2cc(CNC(=O)N3CCOC(C)(C)C3)oc12,33.8
20,c1ccc(N2CC[C@@H]3CN(Cc4ccncc4)CCO[C@@H]3C2)cc1,65.1
21,CS(=O)(=O)NCc1nnc2n1CCN(Cc1cccs1)C2,34.7
22,NC(=O)c1cccc2nc([C@H]3CCN(Cc4ccccn4)C3)[nH]c12,66.6

row,SMILES,INHIBITION [%]
1,COc1ccc2[nH]cc(C(=O)CNc3nccs3)c2c1,12.8
2,O=c1[nH]c2ncccc2n1C1CCNCC1,-6.18
3,CCCOc1cccc(-c2nc3c([nH]2)CCNC3)c1,13.7
4,CC(C)N1CCn2c(COCC3CCOCC3)cnc2C1C (stereo not drawn),39.4
5,O=C1[C@H]2CN(S(=O)(=O)C3CC3)C[C@H]2CN1Cc1cccnc1,15.4
6,Cc1cc(C)c2c(c1)C1(CC(=O)Nc3c1cnn3C(C)C)C(=O)N2 (stereo not drawn),-20.5
7,CS(=O)(=O)N1CCOCC12CCN(Cc1ccc(F)cc1)CC2,57.3
8,CC(C)c1nccn1-c1cncc(C2CCCN2Cc2cccnc2)n1 (stereo not drawn),27.6
9,O=C1CNc2ncnc(N3CCN(Cc4ccccc4)CC3)c2N1,30
10,COC(=O)[C@H](C)NC(=O)c1cnc(Cc2ccc(F)cc2)s1,51.7
11,COCCC(=O)N1CCC2(CCN(Cc3cccc(F)c3)CC2)C1,49.7
12,Cc1ncsc1CN1CCn2nc(CCC(=O)N3CCCC3)cc2C1,14.9
13,CCN(Cc1cccc(F)c1)Cn1nc(C)c2c(C)onc2c1=O,11.4
14,CC(=O)N1CCN(Cc2ccc(OCc3nccn3C)cc2)CC1,1.78
15,CC1CN(C(=O)CN(Cc2ccccc2)C2CC2)CCO1 (stereo not drawn),15.6
16,Cc1cccc(C(=O)N2CCC3(CC2)CC(c2cnn(C)c2)CO3)c1 (stereo not drawn),69.5
17,CCC(CO)N(C/C(C)=C/c1ccco1)Cc1ccsc1 (stereo not drawn),42.3
18,Cc1cc(CN2CCC(CNS(=O)(=O)c3ccccc3F)CC2)c(C)o1,14.4
19,O=C(COc1ccccc1Cl)N1CCCC(n2ccnc2)C1 (stereo not drawn),19.5
20,O=C(NCC1CCS(=O)(=O)C1)N(Cc1ccncc1)C1CC1 (stereo not drawn),-1.15
